Source: PubChem BioAssay (Broad Institute)
The list is not random: actives were taken first. Their share in the collection is about 3%.
MITF act: increases MITF-driven TRPM1 promoter luciferase signal; SK-MEL-5 TRPM1-promoter luciferase, 24 h; % of positive control, neutral wells = 0; activation, % at 12.5 µM; hit rate 0.75% among 300,000;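 active = mean activation of at least 80% with every replicate also reaching 80%; inconclusive = mean reaches 80% but some replicate falls short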
esBAF inh: SWI/SNF esBAF complex inhibition | reporter increase, % at 12.5 µM | hit rate 2% among 350,000 | mouse ES cells, Bmi1-luciferase knock-in reporter, 24 h; 100% = twice the neutral-well signal; in the data active = activation above about 40%; inconclusive = no clear call, values can overlap the other calls;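 note: a rise in the Bmi1 reporter signal indicates esBAF inhibition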
Wnt bcat act: activators of Wnt/beta-catenin signaling. Wnt/beta-catenin reporter cell assay, activator, plate reader. activation, % at 9.35 µM. hit rate 1.2% among 300,000. AID 743398; in the data active = activation above about 30%, passing the limit was not always enough; inconclusive = no clear call, values can overlap the other calls
Statin myotox sup: suppression of simvastatin myotoxicity; C2C12 myotubes + simvastatin, ATP luminescence, 48 h; scaled: DMSO 0, geranylgeraniol control 100; rescue of ATP level, % at 7.49 µM; hit rate 0.78% among 330,000;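 active = mean ATP rescue above about 67%, or every replicate alone reaching that limit, limit read from the data, passing the limit was not always enough; inconclusive = no clear call, values can overlap the other calls; inactive = mean under the limit and some replicate under it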;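 note: myotubes were challenged with 10 µM simvastatin during compound exposure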
Hits are given with their value; i = inactive; ? = inconclusive; nt = no result given.

SMILES	MITF act	esBAF inh	Wnt bcat act	Statin myotox sup
Cc1ccc(-c2nc3ccccc3[nH]2)cc1NC(=O)c1ccc2c(c1)OCO2	i	45.0	nt	i
O=C(N/N=C/c1ccsc1)c1ccc2c(c1)OCO2	86	49	i	i
O=C(Nc1ccc(Cl)cn1)c1cc2c(s1)-c1ccccc1OC2	i	?	i	i
Cc1cc(NC(=O)COC(=O)C2CCN(S(=O)(=O)c3c(Cl)cccc3Cl)CC2)no1	i	i	i	109
NC(=O)C1CCN(c2nc(-c3ccc(Br)cc3)cs2)CC1	i	nt	i	nt
Oc1ccc(C2C(c3ccccc3)=NN=C(c3ccc(Cl)cc3)N2O)c(O)c1 (centres undefined)	i	46	i	i
C[C@@H]1CCCCO[C@H](CN(C)CC2CCCCC2)[C@@H](C)CN([C@H](C)CO)C(=O)c2cc(NS(=O)(=O)c3cccs3)ccc2O1	nt	i	nt	nt
O=C(Nc1ccc2nc(-c3cccs3)c(-c3cccs3)nc2c1)NC1CC1	i	i	nt	i
C[C@H](CO)N1C[C@H](C)[C@@H](CN(C)C(=O)Nc2ccccc2)Oc2ccc(NC(=O)Nc3ccc(F)cc3)cc2C1=O	nt	i	nt	i
CCn1c(C)c(C(C)=O)c(N2CCCCC2)nc1=S	i	i	nt	79
Cc1ccnc2nc(C(=O)OCC(=O)c3ccccc3)nn12	i	nt	i	112
O=C(N/N=C/c1c[nH]c2ccccc12)c1ccccc1	nt	i	i	i
O=C(NCc1ccccc1)C1CCN(S(=O)(=O)c2cccc3cccnc23)CC1	i	i	i	i
COc1ccc(N(C(=O)c2ccco2)S(=O)(=O)c2cc(OC)ccc2OC)cc1	i	i	nt	104
COc1ccccc1CN(Cc1cc2cc(C)ccc2[nH]c1=O)Cc1nnnn1Cc1ccco1	nt	i	i	i
N/C(=N\OC(=O)c1cc(Cl)ccc1Cl)c1cccnc1	nt	51.6	nt	nt
Cc1ccc(NC(=O)CSc2nccn2Cc2ccco2)c(C)c1	i	i	37	i
COCCNC(=O)C[C@@H]1CC[C@H]2[C@@H](COc3ccc(NC(=O)COC)cc3C(=O)N2C)O1	nt	i	nt	i
Cc1cccc2c1-c1sc(C(=O)Nc3cccnc3)cc1CO2	i	49.8	i	i
O=C(CSc1ccc(Cl)cc1)OCc1nnc(-c2ccccc2)o1	i	i	nt	69
ClC(Br)=C(n1cnc2ccccc21)n1cnc2ccccc21	i	i	i	90
C[C@@H]1CN([C@@H](C)CO)C(=O)Cc2cc(NC(=O)c3ccncc3)ccc2O[C@@H]1CN(C)Cc1ccc(-c2ccccc2)cc1	nt	i	nt	i
COc1ccccc1NC(=O)C(C)OC(=O)/C=C/c1ccc2ccccc2n1 (centres undefined)	i	nt	i	nt
Brc1ccc(OCc2cn3ccccc3n2)cc1	93	nt	i	nt
CN(CC(=O)Nc1ccccc1Br)C(=O)COc1ccc2ccccc2c1	i	41	i	i
SMILES	MITF act	esBAF inh	Wnt bcat act	Statin myotox sup
C=CCNc1nc(-c2cccs2)c(CC(=O)O)s1	i	i	i	i
O=C(C[C@@H]1CC[C@H](NC(=O)Nc2ccccc2)[C@H](CO)O1)NCc1ccccn1	nt	i	nt	i
COc1cc(-c2cc(=O)c3c(O)cc(O)cc3o2)cc(OC)c1OC	nt	i	i	i
O=C(O)Cc1sc(Nc2ccccc2)nc1-c1cccs1	i	nt	35	nt
O=C(C[C@H]1CC[C@H](NC(=O)Cc2cccnc2)[C@@H](CO)O1)NCc1ccc2c(c1)OCO2	nt	i	nt	i
COc1cccc(NC(=O)c2ccc(OC(F)(F)F)cc2)c1	107	72	37	i
COc1ccc2oc(C(=O)OCC(=O)N3CCN(S(=O)(=O)c4ccc(C)cc4)CC3)c(C)c2c1	i	i	i	i
COCC(=O)Nc1ccc2c(c1)C(=O)N(C)[C@@H]1CC[C@@H](CC(=O)NCCc3ccccc3)O[C@@H]1CO2	nt	i	nt	i
Cc1cc(C(=O)OCc2nc3ccccc3s2)c(C)o1	i	72	nt	i
C/C(=N\NC(=O)c1ccc2c(c1)OCO2)c1ccc(NS(C)(=O)=O)cc1	i	51	i	i
Cc1cccc(N2CCN(C(=O)C3CCN(S(=O)(=O)c4c(C)noc4C)CC3)CC2)c1C	i	i	i	i
CC(=O)N(C)C[C@H]1Oc2ncc(-c3cncnc3)cc2C(=O)N([C@@H](C)CO)C[C@H]1C	nt	i	nt	i
CNC(=O)C[C@H]1CC[C@@H]2[C@@H](COc3ccc(NC(=O)c4cc(F)cc(F)c4)cc3C(=O)N2C)O1	nt	i	nt	i
CCCN1C[C@H](C)[C@H](OC)CN(C)C(=O)c2ccc(NC(=O)c3ccccc3F)cc2OC[C@H]1C	nt	i	nt	i
C[C@@H]1CN([C@@H](C)CO)C(=O)c2cc(-c3ccc(C#N)cc3)cnc2O[C@H]1CN(C)Cc1ccccn1	nt	i	nt	i
COc1cccc(NC(=O)Nc2ccc3c(c2)C(=O)N(C)[C@H]2CC[C@@H](CC(=O)O)O[C@H]2CO3)c1	nt	i	nt	i
Cc1noc(C)c1S(=O)(=O)Nc1ccc2c(c1)C(=O)N([C@H](C)CO)C[C@H](C)[C@@H](CN(C)S(C)(=O)=O)OCCCC[C@@H](C)O2	nt	i	nt	nt
CCCNC(=O)N(C)C[C@@H]1Oc2cc(C3=CCCCC3)ccc2S(=O)(=O)N([C@@H](C)CO)C[C@@H]1C	nt	i	nt	94.8
C=C(C)CNC(=O)c1ccc2nc(Cc3ccc(OC)cc3)oc2c1	nt	66	i	i
O=C(CCCc1ccccc1)c1ccccc1	92	i	31	i
O=C(COc1ccc(Cl)cc1Cl)NC(=O)N1CCCCC1	95	59	nt	i
Cc1csc(Nc2ccc(Cl)cc2)n1	i	76	i	i
CCC(=O)N1CCN(c2ccc(NC(=O)c3ccco3)cc2)CC1	i	i	i	94.8
O=C(C[C@@H]1C[C@@H]2c3cc(NC(=O)Nc4ccccc4)ccc3O[C@@H]2[C@@H](CO)O1)NCc1ccccn1	nt	i	nt	i
O=C(/C=C/c1ccc(S(=O)(=O)N2CCOCC2)cc1)NC(=S)NCCCn1ccnc1	i	i	31.9	i
SMILES	MITF act	esBAF inh	Wnt bcat act	Statin myotox sup
O=C(Nc1ccccc1)Nc1ccc2c(c1)CCC2	i	49.2	i	i
O=C(N/N=C/C(Cl)=C\c1ccccc1)c1cccs1	nt	nt	39.5	nt
C[C@@H]1CN([C@@H](C)CO)C(=O)Cc2cc(NC(=O)C3CCCCC3)ccc2O[C@H]1CN(C)Cc1ccc(-c2ccccc2)cc1	nt	i	nt	137
Cc1noc(C)c1S(=O)(=O)Nc1ccc2c(c1)CC(=O)N([C@H](C)CO)C[C@H](C)[C@@H](CN(C)S(=O)(=O)c1ccc(F)cc1)O2	nt	i	nt	i
O=c1[nH]c2ccccc2nc1-c1ccccc1	i	nt	i	nt
CN(C)c1ccc(C=NNC(=S)Nc2ccc(F)cc2)cc1	i	59	i	i
Cc1nc(SCc2ccc(OCCC(C)C)cc2)n[nH]1	i	45	i	i
NC(=O)C1CCN(c2nc(-c3ccc4c(c3)OCCO4)cs2)CC1	nt	nt	i	nt
Clc1ccc(-n2ncc3c(NCc4ccco4)ncnc32)cc1	nt	52.0	59.9	i
O=C(N[C@H]1CC[C@@H](CCNC(=O)C2CCOCC2)O[C@@H]1CO)c1ccncc1	nt	i	nt	i
CCCOc1ccc(N/C=C/C(=O)c2ccc(OC)c(OC)c2)cc1	i	i	i	i
CN(CC(=O)Nc1cccc(F)c1)C(=O)c1sc2ccccc2c1Cl	i	62	i	i
CNC(=O)c1cccn1-c1ccsc1C(=O)OC	i	i	nt	i
O=C(O)c1cccc2c1-c1ccccc1/C2=N\Nc1ccccc1	i	63	i	i
C=CCn1cc(/C=N/N2C(=O)C3C4C=CC(C4)C3C2=O)c2ccccc21 (centres undefined)	i	nt	i	nt
C[C@H]1CN([C@@H](C)CO)C(=O)c2cc(NS(=O)(=O)c3cccs3)ccc2O[C@@H]1CN(C)S(=O)(=O)c1cccs1	nt	i	nt	i
COc1cccc(NC(=O)Nc2ccc(Br)cn2)c1	106	47	i	i
